Most compounds without a hit are left out; they make up all but 1.6% or so of the library.
MEX-5 binding = MEX-5 zinc finger RNA-binding disruptors – biochemical, C. elegans, fluorescence polarization, MLPCN library, primary screen; 0.38% of 300,000 active; Zinc finger protein mex-5 (Caenorhabditis elegans), Q9XUB2; MEX-5/FITC-TCR2 RNA binding; stronger effect = lower value; activity score (negative = inhibition of binding), % at 10 µM;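 active = inhibition past about -25% in most replicates, and total fluorescence under double the plate's negative control median, limit read from the data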
Fam108B inh = mouse Fam108B serine hydrolase inhibitors, primary screen, counter-screen for RBBP9 inhibitor project, biochemical, fluorescence polarization; recombinant Fam108B, FP-Rh probe fluorescence polarization; inhibition, % at 9.51 µM; 0.33% of 300,000 active; AID 1947, 2009;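 active = inhibition above the screen mean inhibition plus 3 SD, computed separately per campaign, cut at about 18% in these data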;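 note: inhibitors lower polarization as less probe binds the enzyme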
LYPLA1 counter = LYPLA1 inhibitors, primary screen, counter-screen for PME1 inhibitor project, biochemical, fluorescence polarization, FP-Rh probe ABPP; recombinant LYPLA1; inhibition, % at 5.9 µM; 0.16% of 320,000 active;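 active = inhibition above the mean of all tested compounds plus 3 SD, set per campaign, cut at about 14% in these data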;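 note: inhibitors block serine hydrolase probe labeling of LYPLA1 so polarization falls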
LYPLA2 counter = LYPLA2 inhibitors, primary screen, counter-screen for PME1 inhibitor project, biochemical, fluorescence polarization, FP-Rh probe ABPP | inhibition, % at 5.9 µM | recombinant LYPLA2 | 0.38% of 320,000 active | Acyl-protein thioesterase 2 (Homo sapiens), O95372;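 active = inhibition above the screen-wide mean plus 3 SD, limit set per campaign, cut at about 26% in these data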
PME-1 inh = PME-1 inhibitors via competitive probe labeling, primary screen, biochemical, fluorescence polarization, FP-Rh probe, HTS; Protein phosphatase methylesterase 1 (Homo sapiens), Q9Y570; recombinant PME-1; inhibition, % at 5.9 µM; 0.53% of 320,000 active;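 active = inhibition above the campaign mean of all compounds plus 3 SD, cut at about 26% in these data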;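 note: competitive labeling of PME-1 active site by serine hydrolase directed probe; inhibitors block probe labeling so polarization falls and inhibition rises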
Target sequence (Q9Y570 whole entry, looked up): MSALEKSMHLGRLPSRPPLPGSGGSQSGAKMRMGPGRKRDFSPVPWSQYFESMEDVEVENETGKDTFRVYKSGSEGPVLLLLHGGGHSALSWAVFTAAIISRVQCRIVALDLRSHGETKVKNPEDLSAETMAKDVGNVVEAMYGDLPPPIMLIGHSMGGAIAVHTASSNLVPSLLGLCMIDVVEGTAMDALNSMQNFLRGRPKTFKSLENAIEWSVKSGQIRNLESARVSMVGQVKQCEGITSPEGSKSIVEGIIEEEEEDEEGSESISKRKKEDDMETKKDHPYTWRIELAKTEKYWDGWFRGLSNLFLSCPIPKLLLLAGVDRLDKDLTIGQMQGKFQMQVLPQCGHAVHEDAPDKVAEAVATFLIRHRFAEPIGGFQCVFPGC
PREPL inhibitor = PREPL enzyme inhibitors, primary screen, biochemical, fluorescence polarization; Prolyl endopeptidase-like (Homo sapiens), Q4J6C6; recombinant PREPL, fluorescence polarization activity-based probe; inhibition, % at 5.96 µM; 0.68% of 320,000 active; in the data active = inhibition above about 43%
Each line names hits and unclear results; the compound was inactive in the other large screens.

CCc1nnc(NC(=O)c2sc3nc4c(cc3c2N)CCCCC4)s1	PME-1 inh 28
Cc1ccc(C)c(N2CCN(C(=O)c3cc4ccccn4n3)CC2)c1	MEX-5 binding -29.4
Nc1ccc2nc(CN3CCOCC3)[nH]c2c1	MEX-5 binding -63.8
CC(/C=N\NC(=O)c1cc(C)oc1C)=C\c1ccccc1	none
O=C(COC(=O)c1cncc(Br)c1)NCc1ccccc1	none
N=C1/C(=C\c2ccc(SCc3ccccc3)o2)C(=O)N=C2SC(CC(=O)N3CCOCC3)=NN12	MEX-5 binding -30
CC(NC(=O)Cn1cnnn1)c1cccc(C(F)(F)F)c1 (stereo not drawn)	none
O=c1[nH]c(C2CCN(S(=O)(=O)c3ccc(F)cc3)CC2)nc2c1nnn2Cc1ccc2c(c1)OCCO2	PME-1 inh 32
O=C(N1CCOCC1)N1CCC(n2nnc3cc(F)ccc32)CC1	MEX-5 binding -26.8
CCN=C1SC(C(=O)Nc2cccc(C)c2)CC(=O)N1CC (stereo not drawn)	none
O=S(=O)(Cc1ccccc1)N1CCCCC1	none
COc1cc(-c2c(C#N)c(N)nc3c2CCCC3)cc(OC)c1OC	none
CCCc1cc(=O)oc2c(C)c(OCc3nn[nH]n3)ccc12	none
O=C(Cn1nnc2c(cnn2-c2ccc(F)cc2)c1=O)c1ccccc1F	none (no result: MEX-5 binding)
O=c1[nH]c(C2CCCN(S(=O)(=O)c3ccccc3)C2)nc2c1nnn2Cc1ccccc1 (stereo not drawn)	PME-1 inh 33
CC(=O)N1CCc2c(sc(NC(=O)C3CCN(S(=O)(=O)c4cccs4)CC3)c2C(N)=O)C1	none
COC(=O)c1n[nH]n(-c2ccc(F)c(Cl)c2)c1=O	none
Cc1ccc2nc(SCC(=O)NCc3ccco3)nc(=O)n2c1	none
O=C(O)c1ccc(N/N=C/c2ccc(OC(=O)c3ccccc3Cl)cc2)cc1	LYPLA2 counter 25.8
Cc1cc(Br)ccc1N=C1NC(=O)CS1	PME-1 inh 60.3
CCC(C(=O)Nc1cccc(C(=O)O)c1)c1ccccc1 (stereo not drawn)	none
O=C(COc1cc([N+](=O)[O-])cc2cccnc12)NCCC1=CCCCC1	none
CCc1nnc(NC(=O)c2sc3nc4c(cc3c2N)CCCCCC4)s1	PME-1 inh 29
COc1ccc(CCNS(=O)(=O)c2cn(C)cn2)cc1OC	none
O=C(N/N=C/c1sc(N2CCOCC2)nc1-c1ccccc1)c1ccccc1O	PME-1 inh 51.0
CCOc1cc(C(c2c(C)[nH][nH]c2=O)c2c(C)[nH][nH]c2=O)ccc1OC(=O)c1cccc([N+](=O)[O-])c1	PREPL inhibitor 86
COc1ccc(C(=O)c2sc3nc(C)cc(-c4cccs4)c3c2N)cc1OC	MEX-5 binding -53.5
COc1ccc(NC(=O)COC(=O)[C@@H](NC(=O)c2c(F)cccc2F)C(C)C)cc1	none
Cc1cc(C)cc(N=Cc2[nH]c3ccc(Br)c(Cl)c3c2O)c1	none
COc1ccc2cc(C3OCCO3)c(Cl)nc2c1	none
Cc1cc(C)n2nc(SCC(=O)N/N=C/c3ccc(F)cc3)nc2n1	none
NC(=O)c1ccc[n+]([C@H]2O[C@@H](COP(=O)([O-])OP(=O)(O)OC[C@H]3O[C@@H](n4cnc5c(N)ncnc54)[C@H](O)[C@@H]3O)[C@H](O)[C@@H]2O)c1	none (no result: MEX-5 binding)

Compound activity: PubChem, several laboratories
